Only some compounds are listed: those with a hit (about 3.4% of all), similar ones and a draw of the others.
RGS12 GoLoco inh: inhibitors of human Gai1-RGS12 GoLoco interaction (red fluorophore); P63096; Gai1:RGS12 GoLoco peptide FP, rhodamine, 10 min; Potency, µM (highest dose often 61.6 µM), for the others: at the top dose activity, negative = inhibition, most hits filed as inhibitors; 230,000 compounds, 0.44% hits; AID 880; active = well fitted inhibition curve with a large enough effect, not every such curve was filed as active; inactive = no such curve, though single readings can be large or run the other way; also: nearly all actives have a fitted effect of over 30% in size
Target sequence (P63096 whole entry, looked up): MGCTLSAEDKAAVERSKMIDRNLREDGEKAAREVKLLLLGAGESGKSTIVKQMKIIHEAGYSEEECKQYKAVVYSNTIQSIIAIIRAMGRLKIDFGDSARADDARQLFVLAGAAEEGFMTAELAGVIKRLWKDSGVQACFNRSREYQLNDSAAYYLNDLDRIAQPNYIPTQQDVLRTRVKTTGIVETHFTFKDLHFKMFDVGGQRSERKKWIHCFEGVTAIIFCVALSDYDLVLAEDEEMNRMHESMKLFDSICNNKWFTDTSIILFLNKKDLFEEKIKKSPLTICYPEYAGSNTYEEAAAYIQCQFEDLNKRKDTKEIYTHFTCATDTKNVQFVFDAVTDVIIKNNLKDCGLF
KDM4E inh: blocks human JMJD2E demethylase activity. B2RXH2. Potency, µM (doses to about 57.1 µM), for inactives: at the highest dose activity change, negative = inhibition, hits mostly inhibitors. 230,000 compounds, 1.6% hits. JMJD2E catalytic domain, FDH-coupled NADH fluorescence (FDH is formaldehyde dehydrogenase);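 also: 0% = wells with enzyme and -100% = buffer wells without enzyme; nearly all actives have a fitted effect of over 50% in size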
Tau fluor cs: counter-screen for tau fibril formation inhibitors. tau K18 P301L Alexa594 fluorescence, heparin fibrillization. Potency, µM (doses to about 57.7 µM), for the others: at the top dose activity change, negative = decrease. 280,000 compounds, 0.93% hits; also: nearly all actives have a fitted effect of over 55% in size
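Human K18 P301L tau (15 uM unlabeled plus 0.24 uM Alexa 594-labeled, final) in 100 mM sodium acetate pH 7 was mixed with compound and 20 uM heparin and incubated 6 hr at 37 C.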
Tau ThT inhib: tau fibrillization inhibition (ThT binding). P10636. recombinant tau K18 P301L (four-repeat tau fragment), heparin-induced fibrillization, ThT fluorescence. Potency, µM (doses to about 57.4 µM), for inactives: at the highest dose activity, negative = inhibition, usual class: inhibitors. 270,000 compounds, 2.1% hits. AID 1460; also: nearly all actives have a fitted effect of over 55% in size
Target sequence (P10636 561-689 P618L limits assumed): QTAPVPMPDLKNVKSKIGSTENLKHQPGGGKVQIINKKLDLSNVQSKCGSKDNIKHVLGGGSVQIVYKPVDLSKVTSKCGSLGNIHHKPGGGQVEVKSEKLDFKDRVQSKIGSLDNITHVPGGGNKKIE
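In this qHTS, human K18 P301L tau is incubated with compound and heparin for 6 hr at 37 C, and Thioflavin T fluorescence then reports fibril load.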
Tau FP inhib: tau fibrillization inhibition (FP) | P10636 | K18 P301L tau heparin fibrillization, Alexa594 FP, 6 h | Potency, µM (highest dose often 57.7 µM), inactives show top-dose activity, negative = inhibition, hits mostly inhibitors | 280,000 compounds, 0.39% hits; also: nearly all actives have a fitted effect of over 55% in size
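Steps: dispense K18 P301L tau (15 uM plus 0.24 uM Alexa 594 tracer, final) in pH 7 sodium acetate; add compound; add heparin (20 uM final); incubate 6 hr, 37 C; add ThT (30 uM final); after 1 hr ambient, read FP.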
* marks the source's active call; other numbers are inactive results; ? = inconclusive; . = no result given; ! = a repeat was not active; [ ] = another dose, or the depositor's remark. Unless noted, calls follow the shape of the dose curve; as a rule, active = well fitted curve in the direction sought with a large enough effect; inconclusive = small, poorly fitted or top-dose-only effect, or another doubt; inactive = no such curve, though single readings can be large; an effect the other way counts as inactive or inconclusive. Unless noted, % is scaled to controls: 0 for no effect and ±100 for the full control effect; potency is read from the fitted curve at half-maximal effect.

SMILES	RGS12 GoLoco inh	KDM4E inh	Tau fluor cs	Tau ThT inhib	Tau FP inhib
COc1ccc(S(=O)(=O)c2nnn(-c3ccccc3F)c2C)cc1	.	.	-25%	-13%	1%
O=C(Nc1ccc(C(O)(C(F)(F)F)C(F)(F)F)cc1)c1ccc(Cl)c([N+](=O)[O-])c1	5%	-10%	13µM*[quencher]	?	-14%
Cc1c(C(=O)N(Cc2ccc(N(C)C)cc2)CC2CCCO2)oc2ccc(Br)cc12 (stereo not drawn)	.	.	-24%	?	9%
O=C(CSc1nnc(Nc2ccccc2F)s1)Nc1cccc(S(=O)(=O)N2CCCCC2)c1	7%	-18%	?	-5%	?
Cc1ccc2scc(N3CCN(c4ccc(F)cc4)CC3)c(=O)c2c1	.	.	-22%	8.9µM*	-6%
Oc1ccccc1C1Nc2cccc3cccc(c23)N1	-6%	3%	11%	7%	6%
O=C(COc1ccccc1F)Nc1ccc2nc(SCC(=O)N3CCOCC3)sc2c1	.	.	-25%	-14%	-4%
O=C(COc1ccc(F)cc1)Nc1ccccc1C(=O)OCc1cc(=O)n2nc(C3CC3)sc2n1	.	.	-13%	-9%	-2%
Cc1nc(NC(=O)CC(C)C)sc1-c1csc(Nc2ccc(Cl)cc2)n1	33%	-27%	11µM*[quencher]	?	6%
COc1ccc(C(=O)Nc2nc3n(n2)C(c2ccc(F)cc2)C=C(c2ccc(Cl)cc2)N3)cc1 (stereo not drawn)	.	.	-13%	?	-1%
O=C(CSC1=NCCS1)NC(NC(=O)CSC1=NCCS1)c1ccccc1	-4%	-5%	-7%	-15%	-6%
O=C(CN1C(=O)S/C(=C\c2ccc(Cl)cc2)C1=O)NNC(=O)c1ccccc1O	4%	18µM*	-22%	-1%	?
COc1ccc(C2Nc3cccc4cccc(c34)N2)cc1	0%	?	?	16µM*	-15%
N#C/C(=C\c1ccccn1)c1nc2ccccc2s1	33%	-18%	14µM*[quencher]	8.9µM*	?
NC[C@@H]1O[C@H](c2ccccc2)Cc2c1ccc(O)c2O	0%	16µM*	-19%	?	-8%
COc1ccc(N2CC(NC(=O)C(c3ccccc3)c3ccccc3)CC2=O)cc1OC (stereo not drawn)	.	.	-11%	-3%	-3%
CC(=O)c1ccc(NC(=S)Nc2ccn(Cc3ccc(Br)cc3)n2)cc1	6%	-2%	10µM*[quencher]	10%	?
CCOC(=O)c1c(CSc2ccccc2)n(C)c2cc(Br)c(O)c(CN(C)C)c12	22µM*	-9%	-23%	-17%	-2%
CCCOc1ccc(-c2nc(-c3ccc([N+](=O)[O-])cc3)cs2)cc1	4%	5%	?	?	-6%
COc1ccc(NC(=O)/C(C#N)=C\c2ccc(OCc3ccc(C(=O)O)cc3)c(OC)c2)cc1	16%	?	-21%	4µM*	-16%
CCN(C(=O)CSc1ncc(S(=O)(=O)c2ccc(C)c(Cl)c2)c(=O)[nH]1)c1cccc(C)c1	.	.	1%	-8%	-4%
CC1CCN(S(=O)(=O)c2cc(C(=O)Nc3ccc(Br)cc3F)n(C)c2)CC1	.	.	1%	11%	-1%
Cc1ccc(O)c(-c2cc(-c3cccc(F)c3)n[nH]2)c1	2%	-8%	32µM*[quencher]	-12%	?
CCCCn1c(C2CC(=O)N(c3ccc(OCC)cc3)C2)nc2ccccc21 (stereo not drawn)	.	.	-4%	-15%	-5%
Cc1cc(C)cc(OCC(=O)NCC(c2ccc(Cl)cc2)N2CCCCC2)c1 (stereo not drawn)	.	.	-4%	-8%	10%
SMILES	RGS12 GoLoco inh	KDM4E inh	Tau fluor cs	Tau ThT inhib	Tau FP inhib
O=C(CSc1ccccc1)N/N=C/c1ccccc1O	9%	?	-15%	1%	-5%
CCOC(=O)c1cccc(NC(=O)CCCn2c(C)c3cnn(-c4ccccc4)c(=O)c3c2C)c1	.	.	?	-17%	2%
CCN(CC)C(=O)Oc1ccc(Cl)c2cccnc12	12%	?	-2%	-4%	2%
Cc1cccc(CCNC(=O)c2cnc3c(C)cccn3c2=O)c1	.	.	-10%	-17%	-4%
Cc1ccc2nc(-c3ccc(O)cc3)c(Nc3ccc4c(c3)OCCO4)n2c1	8%	?	25µM*[quencher]	?	16%
CC1(C)CC(=O)C(C=Nc2cccnc2/N=C/C2=C(O)CC(C)(C)CC2=O)=C(O)C1	8%	-27%	-4%	?	-1%

Screening results from PubChem.
